PubChem BioAssay (NCATS)
Records with an inconclusive call do not appear. Unmarked numbers belong to inactive results. Active and inactive are the calls of the source. Calls come from the whole dose curve; as a rule, active = well fitted curve in the direction sought with a large enough effect; inconclusive = small, poorly fitted or top-dose-only effect, or another doubt; inactive = no such curve, though single readings can be large; an effect the other way counts as inactive or inconclusive.

Legend:
[1] = system: Zika virus NS2B-NS3 protease (linked construct); assay: Confirmatory screen NINDS AMC qHTS for Zika virus inhibitors (AID 1347152); note: nearly all actives have a fitted effect of over 70% in size; note: potency is the fitted concentration of half-maximal effect;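 for activity change, negative = inhibition: top concentration of the series differs between compounds; 0% = no-inhibitor control and -100% = no-enzyme control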
Outline: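 IC50s from 4-parameter Hill fits of percent inhibition, based on AMC fluorescence gain (340/450 nm) over 15 min with 10 microM Bz-Nle-KRR-AMC. Enzyme: 1 nM linked NS2B-NS3 in Tris-HCl pH 8.0; 15-min compound preincubation.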

[2] = system: Zika virus NS2B-NS3 protease (unlinked complex); assay: Confirmatory screen GU AMC qHTS for Zika virus inhibitors (AID 1347153);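 note: enzyme at 25 nM with substrate at 10 µM below its Km of 18.3 µM; potency is the fitted concentration of half-maximal effect; nearly all actives have a fitted effect of over 70% in size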
Outline: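 Compounds were preincubated 15 min at room temperature with 25 nM noncovalent NS2B-NS3 protease at pH 8.0; AMC substrate added at 10 microM and 15-min fluorescence gain (340/450 nm) converted to percent inhibition, fitted 4-parameter.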

[3] = system: Zika virus NS2B-NS3 protease (unlinked complex); assay: Primary screen GU Rhodamine qHTS for Zika virus inhibitors: Unlinked NS2B-NS3 protease assay (AID 1347159); note: nearly all actives have a fitted effect of over 60% in size; note: potency is the fitted concentration of half-maximal effect; for activity change, negative = inhibition: % is set by controls: 0 for no effect and ±100 for the full control effect
Outline: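 Percent inhibition derives from the 15-min fluorescence change (ex 480, em 540 nm), normalized to no-enzyme and no-inhibitor wells. Reactions contained 25 nM NS2B-NS3 complex and 1.5 microM substrate in 10 mM Tris-HCl pH 8.0.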

[4] = system: Zika virus NS2B-NS3 protease (linked construct); assay: Primary screen NINDS Rhodamine qHTS for Zika virus inhibitors (AID 1347160); note: nearly all actives have a fitted effect of over 55% in size; note: potency is the fitted concentration of half-maximal effect; for activity change, negative = inhibition: % is set by controls: 0 for no effect and ±100 for the full control effect
Outline: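 In 10 mM Tris-HCl pH 8.0 containing 0.01% Tween 20, linked NS2B-NS3 protease (25 nM final) is exposed to test compounds for 15 min. Cleavage of 1.5 microM Rhodamine110 substrate is tracked by fluorescence over 15 min.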

[5] = Confirmatory screen NINDS Rhodamine qHTS for Zika virus inhibitors (AID 1347161); note: potency is the fitted concentration of half-maximal effect; nearly all actives have a fitted effect of over 60% in size
Outline: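 Percent inhibition, normalized to uninhibited and enzyme-free controls, is fitted to a 4-parameter Hill equation. Fluorescence change comes from a 15-min cleavage of 1.5 microM bis-peptide Rhodamine110 substrate by 25 nM linked NS2B-NS3 at room temperature.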

[6] = system: Zika virus NS2B-NS3 protease (linked construct); assay: 384 well plate NINDS Rhodamine confirmatory qHTS for Zika virus inhibitors (AID 1347164);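 note: fluorescence from protease cleavage of Ac-LKRR-rhodamine 110 substrate; nearly all actives have a fitted effect of over 65% in size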; note: potency is the fitted concentration of half-maximal effect;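 for activity change, negative = inhibition: top concentration of the series differs between compounds; plate controls were no-inhibitor control for no effect and no-enzyme control for full effect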
Outline: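 Fluorescence at 485/538 nm was measured 25 minutes after adding 10 microM Ac-LKRR-Rd substrate, in the dark at room temperature. The protease (5, 30 or 60 nM final) had been preincubated ~15 minutes with compound; aprotinin as control.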

[7] = Vero cells viability qHTS for Zika virus inhibitors (AID 1347167); note: % is set by controls: 0 for no effect and ±100 for the full control effect
Outline: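 Compounds were tested in concentration series on cells grown in DMEM containing 4% FBS. After 24 to 48 hours, cellular ATP was measured by luminescence with CellTiter Glo.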

[8] = system: Zika virus NS2B-NS3 protease; assay: Primary screen GU AMC qHTS for Zika virus inhibitors (AID 1347154);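 note: 0% = no-inhibitor control and -100% = no-enzyme control; nearly all actives have a fitted effect of over 70% in size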
Outline: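 Fluorogenic AMC-substrate cleavage by noncovalent NS2B-NS3 protease complex (25 nM, pH 8.0 Tris buffer with Tween 20) followed for 15 minutes at room temperature (~20% conversion). Percent inhibition from ex340/em450 signal change, fitted by 4-parameter Hill equation.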

[9] = ZIKV-mCherry secondary qHTS for Zika virus inhibitors (AID 1347158); note: potency is the fitted concentration of half-maximal effect; for activity change, negative = inhibition: top concentration of the series differs between compounds
Outline: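 After overnight seeding at 37 °C, Vero cells receive compound and then ZIKV-mCherry (MOI 1). Following 48-72 h infection, cells are fixed, counterstained with Hoechst, and imaged; percent infected cells is derived from an mCherry intensity cut-off of 450 RFU.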

In the case of CC1=C(C(=O)OCc2ccccc2)C(c2ccc(-c3ccccc3)cc2)NC(=O)N1CCCCCC(=O)O (stereo not drawn), the Potency [1] is reported as 22.1 µM (active), the Potency [2] is reported as 31.2 µM (active) and the Potency [3] is reported as 3.16 µM (active). The Potency [4] was 7.94 µM (active), the Potency [5] was 2.48 µM (active) and the Potency [6] was 0.631 µM (active). For the same compound, the outcome [7] was “inactive”.
With CC1=C(C)C(=O)OC(C(C)C2CCC3C4C5OC5C5(O)CC(OC6OC(CO)C(OC7OC(C)C(O)C(O)C7O)C(O)C6O)CC(O)C5(C)C4CCC23C)C1 (stereo not drawn) the Potency [3] was “inactive”.
With CN(C)c1ccc2c(c1)OC(N)=C(C#N)C2c1cccc(C(F)(F)F)c1 (stereo not drawn) the Potency [3] was “inactive”.
In the case of CC(=O)O[C@H]1C(=O)[C@@]2(C)[C@H]([C@H](OC(=O)c3ccccc3)[C@]3(O)C[C@H](OC(=O)[C@H](O)[C@@H](NC(=O)c4ccccc4)c4ccccc4)C(C)=C1C3(C)C)[C@]1(OC(C)=O)CO[C@@H]1C[C@@H]2O, the Potency [8] is reported as “inactive”, the Potency [3] is reported as “inactive” and the Potency [4] is reported as “inactive”.
For COc1ccc(Cl)c(Nc2nc3ccccc3nc2NS(=O)(=O)c2cccc(NC(=O)C(C)(C)N)c2)c1, the Potency [9] was 15.8 µM (active), the Potency [3] was 7.94 µM (active) and the Potency [4] was 5.01 µM (active). The Potency [5] was 5.55 µM (active), the Potency [6] was 3.98 µM (active) and the outcome [7] was “inactive”.
In the case of CC(=O)NC1C(OC(C)(C)C2CCC3(C)C=C(C4CCC5C4(C)CC(O)C4OC(C(C)(C)O)CCC45C)CCC3O2)OC(CO)C(O)C1O (stereo not drawn), the Potency [3] is reported as “inactive”.
In the case of O=C(N/N=C/c1ccc(O)c(O)c1)c1cc2ccccc2cc1O, the Potency [1] is reported as “inactive”, the Potency [4] is reported as 5.01 µM (active) and the Potency [5] is reported as 6.55 µM (active). The Potency [6] was 0.447 µM (active) and the outcome [7] was “inactive”.
For CCc1c(-c2ccccc2)c(-c2ccccc2)nn1-c1ccccc1-c1cccc(OCC(=O)O)c1, the Potency [1] was 13.9 µM (active), the Potency [2] was 27.8 µM (active) and the Potency [3] was 6.31 µM (active). For the same compound, the Potency [4] was 3.55 µM (active), the Potency [5] was 3.12 µM (active) and the Potency [6] was 2.51 µM (active). For the same compound, the outcome [7] was “inactive”.
In the case of C=C[C@H]1[C@H](O[C@@H]2O[C@H](CO)[C@@H](O)[C@H](O)[C@H]2O)OC=C(C(=O)OC)[C@H]1CCOC(=O)c1cc(O)c(O)c(O)c1, the Potency [1] is reported as “inactive”, the Potency [3] is reported as 15.8 µM (active) and the Potency [4] is reported as 8.91 µM (active). The Potency [5] was 10.8 µM (active) and the outcome [7] was “inactive”.
With CCCCCCOc1cc2c(cc1N(C)c1ncc(C(=O)O)cn1)C(C)(C)CCC2(C)C the Potency [1] was 31.2 µM (active), the Potency [2] was 35 µM (active) and the Potency [3] was 3.98 µM (active). For the same compound, the Potency [4] was 7.94 µM (active), the Potency [5] was 4.41 µM (active) and the Potency [6] was 3.16 µM (active). The outcome [7] was “inactive”.
With CC1(C)CC2=C3C=CC4C5(C)CCC(O)C(C)(C)C5CCC4(C)C3(C)CCC2(C)C(O)C1 (stereo not drawn) the Potency [9] was “inactive”, the Potency [3] was 15.8 µM (active) and the Potency [4] was 8.91 µM (active). The Potency [5] was 10.8 µM (active) and the outcome [7] was “inactive”.
With O=C(O)c1c(O)c(-c2ccccc2)nc2ccccc12 the Potency [8] was “inactive”.
For C/C1=C\CCC(C)CCO[C@@H]2O[C@H](CO[C@@H]3OC[C@H](O)[C@H](O)[C@H]3OC1=O)[C@@H](O)[C@H](O)[C@H]2O (stereo partly drawn), the Potency [3] was 31.6 µM (active).
For CC(C)[C@@H](CS(=O)(=O)C(C)C)N1C(=O)[C@@](C)(CC(=O)O)C[C@H](c2cccc(Cl)c2)[C@H]1c1ccc(Cl)cc1, the Potency [3] was 28.2 µM (active).
In the case of CC(C)c1cccc2c(-c3ccccc3)cc(-c3ccc(-c4ccc(C(=O)O)cc4)[nH]3)nc12, the Potency [1] is reported as 44.1 µM (active), the Potency [2] is reported as 49.4 µM (active) and the Potency [9] is reported as 7.08 µM (active). The Potency [3] was 3.55 µM (active), the Potency [4] was 7.08 µM (active) and the Potency [5] was 2.21 µM (active). For the same compound, the Potency [6] was “inactive” and the outcome [7] was “inactive”.
In the case of CC(C)c1cc(C(=O)N2CC[C@@H](NC(=O)C3CC3)C2)n[nH]1, the Potency [3] is reported as “inactive”.
With CC(c1ncncc1F)C(O)(Cn1cncn1)c1ccc(F)cc1F (stereo not drawn) the Potency [3] was “inactive”.
For COc1ccc(N2CCOCC2)c2sc(NC(=O)N3CCC(C)(O)CC3)nc12, the Potency [3] was “inactive”.
In the case of C=C1C(=O)OC2CC(C)=C(C(C)CCCO)C(O)C12 (stereo not drawn), the Potency [3] is reported as 20 µM (active).
With C=CC(=O)N1CCN(C(=O)CNc2cc(I)c(Cl)cc2O)CC1 the Potency [3] was “inactive”.
With OC1CCC(Nc2ncc3nc(Nc4c(F)cc(F)cc4F)n([C@H]4CCOC4)c3n2)CC1 (stereo partly drawn) the Potency [3] was “inactive”.
In the case of COC1C(=O)CCC2(CO2)C1(O)C1(C)OC1CC=C(C)C (stereo not drawn), the Potency [3] is reported as 44.7 µM (active).
In the case of C=C1[C@H](OC(C)=O)[C@H]2[C@@H](OC(C)=O)[C@](C)(OC(C)=O)C[C@]2(OC(C)=O)C(=O)[C@H](C)/C=C/C(C)(C)C(=O)[C@H](OC(=O)C(C)CC)[C@H]1OC(C)=O (stereo partly drawn), the Potency [3] is reported as “inactive”.
C[C@@H]1O[C@@H](O[C@H]2[C@H](OC(=O)[C@]34CCC(C)(C)C[C@H]3C3=CCC5[C@@]6(C)C[C@H](O)[C@H](O[C@@H]7O[C@H](CO)[C@@H](O[C@H]8OC[C@](O)(CO)[C@H]8O)[C@H](O)[C@H]7O)[C@@](C)(CO)C6[C@H](O)C[C@@]5(C)[C@]3(C)C[C@H]4O)OC[C@H](O)[C@@H]2O)[C@H](O)[C@H](O)[C@H]1O[C@@H]1OC[C@@H](O)[C@H](O[C@@H]2OC[C@](O)(CO)[C@H]2O)[C@H]1O (stereo partly drawn) showed an activity change, negative = inhibition [3] of 20.8% [at 19.1 µM].
In the case of Cc1cn(C2C=CC(CO)O2)c(=O)[nH]c1=O (stereo not drawn), the Potency [3] is reported as “inactive”.
In the case of C[C@@H]1C(=O)O[C@H]2C[C@]34[C@H]5C[C@@H](C(C)(C)C)[C@]36[C@@H](OC(=O)[C@H]6O)O[C@]4(C(=O)O5)[C@]21O, the Potency [3] is reported as “inactive”.
With COc1ccc(C(=O)Nc2ncc(-c3ccc(C(=O)O)cc3)s2)cc1 the Potency [3] was 28.2 µM (active).
In the case of Nc1nccn2c(C3CCC(C(=O)O)CC3)nc(-c3cc4cccc(Cl)c4[nH]3)c12 (stereo not drawn), the Potency [3] is reported as 25.1 µM (active).
In the case of O=C(O)c1ccccc1NC(=O)N1CCC(c2ccccc2C(F)(F)F)CC1, the Potency [3] is reported as 22.4 µM (active).
